# Measured values as given in PubChem BioAssay (NCATS).
# Inconclusive results are not listed. A number with no mark means an inactive call. Active and inactive are the calls of the source. Calls follow the shape of the full dose curve; tested in HEK293 reporter line.
# Experiment: qHTS for Inhibitors of the Functional Ribonucleoprotein Complex (vRNP) of Lassa (LASV) Arenavirus: LASV Primary Screen - GLuc reporter signal (AID 1347082); also: nearly all actives have a fitted effect of over 60% in size
# Settings: LASV minigenome vRNP, Gaussia luciferase reporter; series mostly up to 57.5 µM; activity change, negative = inhibition: at the top concentration
# % is scaled to controls: 0 for no effect and ±100 for the full control effect; potency is read from the fitted curve at half-maximal effect.
Compound,"activity change, negative = inhibition",Potency
CC1(C)CC(=O)CC(C)(C)N1,-18.1% [at 115 µM],–
CC(=O)O[C@@H]1CC2C(C)(C)C(=O)C=C[C@]2(C)C2CC[C@]3(C)C(=CC[C@H]3C3CO[C@@H](C(C)(C)O)[C@H](O)C3)[C@@]21C (stereo not given in full),-18.9%,–
CCOC(=O)[C@H]1O[C@H]1C(=O)N[C@@H](CC(C)C)C(=O)NCCC(C)C,-0.175%,–
N#CC(=C(N)Sc1ccc(N)cc1)c1ccccc1C(F)(F)F,-4.51%,–
CC(C)=CCc1c(O)cc2c(c1O)C(=O)CC(c1ccccc1)O2 (stereo not given),7.31%,–
C=CCCCCCCCCCCCC(O)CC(O)COC(C)=O (stereo not given),2%,–
CCCCCCOC(=O)c1ccccc1,1.84% [at 115 µM],–
COC(=O)C1=CO[C@@H](C)[C@@H]2CN3CCc4c([nH]c5ccccc45)[C@@H]3C[C@H]12,-4.82%,–
OC[C@H]1O[C@@H](O[C@H]2[C@@H](O)[C@@](O)(CO)O[C@@H]2CO)[C@H](O)[C@@H](O)[C@@H]1O,-4.26%,–
CC1OC(OC2C(CO)OC(OCC3OC(OC(=O)[C@@]45CCC(C)(C)C[C@@H]4C4=CC[C@@H]6[C@@]7(C)CCC(OC8OCC(O)C(O)C8OC8OC(C)C(O)C(O)C8O)[C@@](C)(CO)C7CC[C@@]6(C)[C@]4(C)CC5)C(O)C(O)C3O)C(O)C2O)C(O)C(O)C1O (stereo not given in full),-8.11%,–
CC(=O)c1c(O)cc(O)cc1O,2.94%,–
CC(C)(O)C1CC[C@@]2(C)C3CCC4[C@@]5(C)CCCC(C)(C)C5C(O)C[C@]4(C)[C@]3(C)CC[C@@H]12 (stereo not given in full),1.12%,–
O=C(CCc1ccc(O)cc1)c1c(O)cc(O)cc1O[C@@H]1O[C@H](CO)[C@H](O)[C@H](O)[C@H]1O,-10.7%,–
CC1=CC(=O)CCC1,-11.6% [at 115 µM],–
c1ccc2nc(-c3ccc4c(c3)OCO4)ccc2c1,-8.46%,–
CC(C)CCCC(=O)O,2.56% [at 115 µM],–
CC(C)c1noc(N2CCC(COc3ccc(-c4ccc(S(C)(=O)=O)cc4)nc3)CC2)n1,-19.6%,–
CCCCCCC[C@@H](C/C=C/CCC(=O)N(C)C/C(=C/Cl)C/C(=C\C(=O)N1CC(OC)=CC1=O)OC)OC,36.3%,–
COc1cc2c(cc1OC)C1Cc3ccc(OC)c(OC)c3C[N+]1([O-])CC2 (stereo not given),-1.52%,–
C=C(C)[C@]12C[C@@H](C)[C@@]34O[C@](Cc5ccccc5)(O[C@@H]1[C@@H]3C=C(COC(=O)Cc1ccc(O)c(OC)c1)C[C@]1(O)C(=O)C(C)=C[C@@H]41)O2,3.13%,–

Compound,"activity change, negative = inhibition",Potency
COc1cc2c3c(c1OC)C1(C=CC(=O)C=C1)CC3N(C(C)=O)CC2 (stereo not given),8.05%,–
NC(=O)Nc1ccc(Cl)c(Cl)c1,-5.62% [at 115 µM],–
COC(=O)c1ccccc1-n1c(C)nc2ccccc2c1=O,-0.434%,–
O=C(CO)c1c[nH]c2ccccc12,-0.335%,–
CCC1(CC)C(=O)NC(=O)N(c2ccccc2)C1=O,18.1%,–
CCCC(=O)OCCC(C)CCC=C(C)C (stereo not given),-5.03% [at 115 µM],–
CC1=CCCC(C)(C)C12CCC(C)O2 (stereo not given),-0.11% [at 115 µM],–
CCOC(=O)[C@H](CCc1ccccc1)N[C@@H](C)C(=O)N1CCCC1C(=O)O (stereo not given in full),29.5%,–
C=C1C(O)C[C@H]2C(=C)CCC3[C@H](OC(=O)[C@]3(O)CO)[C@@H]12 (stereo not given in full),-3%,–
Cc1ccc(-c2ccccc2)cc1,2.41% [at 115 µM],–
NC1(C(=O)N[C@@H](CCO)c2ccc(Cl)cc2)CCN(c2ncnc3[nH]ccc23)CC1,–,0.968 µM (active)
Oc1ccc(C=Cc2cc(O)cc(O)c2)cc1,-2.54%,–
COc1cc(-c2cc(=O)c3c(O)cc(O)cc3o2)ccc1O,1.98%,–
COc1cc2oc(=O)ccc2c(OC)c1CC(O)C(C)(C)O (stereo not given),8.91%,–
COc1c2c(cc(O)c1C(C)=O)OC(C)(C)C=C2,1.57%,–
C=C(C)[C@H]1CC=C(CO)CC1,-1.41%,–
CCOC(=O)CC(C)C,-5.51% [at 115 µM],–
C=C1[C@H](n2cnc3c(=O)[nH]c(N)nc32)C[C@H](O)[C@H]1CO,11.6%,–
SC1CCCC1,-1.6% [at 115 µM],–
CC1=C(O)C(=O)OC1C (stereo not given),5.47% [at 115 µM],–

# Experiment: qHTS for Inhibitors of the Functional Ribonucleoprotein Complex (vRNP) of Lassa (LASV) Arenavirus: Viability assay - alamar blue signal for LASV Primary Screen (AID 1347083); also: nearly all actives have a fitted effect of over 80% in size
# Settings: cell viability, alamar blue fluorescence (LASV minigenome counter-screen); series mostly up to 57.5 µM; activity change, negative = reduced viability: at the top concentration
Compound,"activity change, negative = reduced viability",Potency
CC1(C)CC(=O)CC(C)(C)N1,10.9% [at 115 µM],–
CC(=O)O[C@@H]1CC2C(C)(C)C(=O)C=C[C@]2(C)C2CC[C@]3(C)C(=CC[C@H]3C3CO[C@@H](C(C)(C)O)[C@H](O)C3)[C@@]21C (stereo not given in full),0.318%,–
CCOC(=O)[C@H]1O[C@H]1C(=O)N[C@@H](CC(C)C)C(=O)NCCC(C)C,-28.1%,–
N#CC(=C(N)Sc1ccc(N)cc1)c1ccccc1C(F)(F)F,13.3%,–
CC(C)=CCc1c(O)cc2c(c1O)C(=O)CC(c1ccccc1)O2 (stereo not given),10.8%,–
C=CCCCCCCCCCCCC(O)CC(O)COC(C)=O (stereo not given),18%,–
CCCCCCOC(=O)c1ccccc1,7.35% [at 115 µM],–
COC(=O)C1=CO[C@@H](C)[C@@H]2CN3CCc4c([nH]c5ccccc45)[C@@H]3C[C@H]12,-16%,–
OC[C@H]1O[C@@H](O[C@H]2[C@@H](O)[C@@](O)(CO)O[C@@H]2CO)[C@H](O)[C@@H](O)[C@@H]1O,6.17%,–
CC1OC(OC2C(CO)OC(OCC3OC(OC(=O)[C@@]45CCC(C)(C)C[C@@H]4C4=CC[C@@H]6[C@@]7(C)CCC(OC8OCC(O)C(O)C8OC8OC(C)C(O)C(O)C8O)[C@@](C)(CO)C7CC[C@@]6(C)[C@]4(C)CC5)C(O)C(O)C3O)C(O)C2O)C(O)C(O)C1O (stereo not given in full),-4.95%,–
CC(=O)c1c(O)cc(O)cc1O,23.8%,–
CC(C)(O)C1CC[C@@]2(C)C3CCC4[C@@]5(C)CCCC(C)(C)C5C(O)C[C@]4(C)[C@]3(C)CC[C@@H]12 (stereo not given in full),2.73%,–
O=C(CCc1ccc(O)cc1)c1c(O)cc(O)cc1O[C@@H]1O[C@H](CO)[C@H](O)[C@H](O)[C@H]1O,11%,–
CC1=CC(=O)CCC1,9.76% [at 115 µM],–
c1ccc2nc(-c3ccc4c(c3)OCO4)ccc2c1,-0.227%,–
CC(C)CCCC(=O)O,15.5% [at 115 µM],–
CC(C)c1noc(N2CCC(COc3ccc(-c4ccc(S(C)(=O)=O)cc4)nc3)CC2)n1,4.04%,–
CCCCCCC[C@@H](C/C=C/CCC(=O)N(C)C/C(=C/Cl)C/C(=C\C(=O)N1CC(OC)=CC1=O)OC)OC,17.8%,–
COc1cc2c(cc1OC)C1Cc3ccc(OC)c(OC)c3C[N+]1([O-])CC2 (stereo not given),7.11%,–
C=C(C)[C@]12C[C@@H](C)[C@@]34O[C@](Cc5ccccc5)(O[C@@H]1[C@@H]3C=C(COC(=O)Cc1ccc(O)c(OC)c1)C[C@]1(O)C(=O)C(C)=C[C@@H]41)O2,-4.5%,–

Compound,"activity change, negative = reduced viability",Potency
COc1cc2c3c(c1OC)C1(C=CC(=O)C=C1)CC3N(C(C)=O)CC2 (stereo not given),10.4%,–
NC(=O)Nc1ccc(Cl)c(Cl)c1,-8.65% [at 115 µM],–
COC(=O)c1ccccc1-n1c(C)nc2ccccc2c1=O,1.01%,–
O=C(CO)c1c[nH]c2ccccc12,-12.8%,–
CCC1(CC)C(=O)NC(=O)N(c2ccccc2)C1=O,4.29%,–
CCCC(=O)OCCC(C)CCC=C(C)C (stereo not given),-2.9% [at 115 µM],–
CC1=CCCC(C)(C)C12CCC(C)O2 (stereo not given),-15.4% [at 115 µM],–
CCOC(=O)[C@H](CCc1ccccc1)N[C@@H](C)C(=O)N1CCCC1C(=O)O (stereo not given in full),-4.19%,–
C=C1C(O)C[C@H]2C(=C)CCC3[C@H](OC(=O)[C@]3(O)CO)[C@@H]12 (stereo not given in full),-0.703%,–
Cc1ccc(-c2ccccc2)cc1,18.1% [at 115 µM],–
NC1(C(=O)N[C@@H](CCO)c2ccc(Cl)cc2)CCN(c2ncnc3[nH]ccc23)CC1,–,0.385 µM (active)
Oc1ccc(C=Cc2cc(O)cc(O)c2)cc1,-33.4%,–
COc1cc(-c2cc(=O)c3c(O)cc(O)cc3o2)ccc1O,-29%,–
COc1cc2oc(=O)ccc2c(OC)c1CC(O)C(C)(C)O (stereo not given),3.73%,–
COc1c2c(cc(O)c1C(C)=O)OC(C)(C)C=C2,16.6%,–
C=C(C)[C@H]1CC=C(CO)CC1,5.48%,–
CCOC(=O)CC(C)C,3.1% [at 115 µM],–
C=C1[C@H](n2cnc3c(=O)[nH]c(N)nc32)C[C@H](O)[C@H]1CO,8.16%,–
SC1CCCC1,17.3% [at 115 µM],–
CC1=C(O)C(=O)OC1C (stereo not given),5.87% [at 115 µM],–
